Consider 18 molecules from PubChem BioAssay (Tox21).

Records with an inconclusive call do not appear. Calls of active or inactive are those of the source. Unless noted, the call rests on the fitted dose curve.

Experiment [1] is described as follows: qHTS assay to identify small molecule agonists of the sonic hedgehog signaling (Shh) pathway (AID 1259368).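 Further: NIH/3T3-derived 3T3Gli1-Luc cells carrying a stable Gli1-driven firefly luciferase reporter; series mostly up to about 92 µM; nearly all actives have a fitted effect of over 15% in size.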 In short, it runs like this:
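3T3Gli1-Luc (NIH/3T3 clone, stable Gli1-Luc); 4 hr pre-incubation, then cpd in DMSO 24 hr, 37 C/5% CO2; luciferase reagent 30 min RT; luminescence.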
On the technique in general: Quantitative high-throughput screening tests each substance at several concentrations.

Experiment [2] addresses Estrogen receptor beta (Homo sapiens) (UniProt Q92731). Description: qHTS assay to identify small molecule antagonists of the estrogen receptor beta (ER-beta) signaling pathway (AID 1259378; active means well fitted inhibition curve with a large enough effect in the signal ratio in the repeat runs, not every such curve was filed as active; the % refers to the signal ratio). The method, boiled down:
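ER-beta-UAS-bla HEK293T (GripTite) cells in 2% charcoal-stripped FBS medium were preincubated 6 hr at 37C, dosed with compound, then stimulated with 1 nM E2 (final) for 16 hr; beta-lactamase reporter read by B/G FRET fluorescence after 2 hr substrate loading.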

The nature of experiment [3]: qHTS assay to identify small molecule agonists of the androgen receptor (AR) signaling pathway in the presence of an antagonist - cell viability counter screen (AID 1259379; active means well fitted curve in the direction sought with a large enough effect in the repeat runs; an effect the other way counts as inactive or inconclusive; further: nearly all actives have a fitted effect of over 25% in size; further: potency means the concentration at half of the fitted maximal effect). In short, it runs like this: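 Cells: MDA-kb2 (MMTV-luc, AR and GR elements), 3,000/well, 5 hr settle. Added: nilutamide 3.0uM final, then compounds (15 conc.). Incubation: 16 hr, 37C, no CO2. Read-out: CellTiter-Fluor, 1 hr, fluorescence.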

Experiment [4] is described as follows: qHTS assay to identify small molecule agonists of the estrogen receptor beta (ER-beta) signaling pathway - cell viability counter screen (AID 1259380; active means well fitted curve in the direction sought with a large enough effect in the repeat runs; an effect the other way counts as inactive or inconclusive; further: nearly all actives have a fitted effect of over 30% in size). In short, it runs like this: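 HEK293T ER-beta-UAS-bla; 2% CS-FBS; 6 hr pre-plate, 16 hr cpd at 37C/5% CO2; LiveBLAzer read first, then CellTiter-Glo 30 min RT, luminescence.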
Experiment [5] is described as follows: qHTS assay to identify small molecule antagonists of the estrogen receptor beta (ER-beta) signaling pathway - cell viability counter screen (AID 1259382; active means well fitted curve in the direction sought with a large enough effect in the repeat runs; an effect the other way counts as inactive or inconclusive; further: series mostly up to about 92 µM; nearly all actives have a fitted effect of over 55% in size). The method, boiled down:
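Cells: ER-beta-UAS-bla HEK293T, 2,000/well, 2% CS-FBS, 6 hr settle. Cpd + E2 (1nM final), 16 hr, 37C/5% CO2. Bla FRET substrate 2 hr RT, then CellTiter-Glo 30 min RT, luminescence.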

Experiment [6] deals with Estrogen receptor (Homo sapiens) (UniProt P03372). Description: qHTS assay to identify small molecule agonists of the estrogen receptor alpha (ER-alpha) signaling pathway in the presence of an antagonist (AID 1259383). Further: nearly all actives have a fitted effect of over 15% in size. Further: potency means the concentration at half of the fitted maximal effect. On activation: top concentration of the series differs between compounds. In short, it runs like this: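 VM7Luc4E2, endog. ER-alpha + 4×ERE-luc; charcoal-stripped FBS, phenol red-free, 5 d; 24hr plating; +10.0nM ICI-182,780 (final); cpds 15 conc, 22hr, 37C/5% CO2; ONE-Glo luminescence.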
Estrogen receptor (Homo sapiens), sequence (P03372 whole entry, looked up): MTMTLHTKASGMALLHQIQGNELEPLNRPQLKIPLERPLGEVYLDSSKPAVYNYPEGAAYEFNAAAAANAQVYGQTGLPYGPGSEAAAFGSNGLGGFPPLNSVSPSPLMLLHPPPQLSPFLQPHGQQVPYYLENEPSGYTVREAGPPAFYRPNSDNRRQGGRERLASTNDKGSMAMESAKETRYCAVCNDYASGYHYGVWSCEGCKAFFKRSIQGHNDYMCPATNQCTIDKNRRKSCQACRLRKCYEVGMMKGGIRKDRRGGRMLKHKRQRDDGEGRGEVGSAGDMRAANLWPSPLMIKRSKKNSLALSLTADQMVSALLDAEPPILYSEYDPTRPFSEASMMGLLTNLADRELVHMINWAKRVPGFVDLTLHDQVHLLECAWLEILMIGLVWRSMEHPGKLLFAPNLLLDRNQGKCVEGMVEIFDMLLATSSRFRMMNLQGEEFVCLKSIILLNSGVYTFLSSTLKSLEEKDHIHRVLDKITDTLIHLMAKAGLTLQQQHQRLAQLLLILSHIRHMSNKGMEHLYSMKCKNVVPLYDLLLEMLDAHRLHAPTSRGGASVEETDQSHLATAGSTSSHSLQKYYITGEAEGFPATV

A short description of experiment [7]: qHTS assay to identify small molecule agonists or antagonists of the thyroid stimulating hormone receptor (TSHR) signaling pathway - wild type cell line counter screen (AID 1259384). The method, boiled down:
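Wild-type HEK293 cells were plated 18 h at 37 C/5% CO2, pin-dosed with compound plus Ro20-1724 medium, held 30 min at room temperature, then given cAMP-d2 and anti-cAMP-cryptate; fluorescence was read after 1 h. Fifteen concentrations, triplicate.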

A short description of experiment [8]: qHTS assay to identify small molecule antagonists of the sonic hedgehog signaling (Shh) pathway (AID 1259369). Further: nearly all actives have a fitted effect of over 45% in size. The method, boiled down: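 3T3Gli1-Luc, conditioned-medium-stimulated, 24hr cpd, 37C/5% CO2; Gli1-driven firefly Luc luminescence after 30min RT with luciferase reagent. Cells plated 4hr before cpd.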
In experiment [9] the target is Estrogen receptor beta (Homo sapiens) (UniProt Q92731). Description: qHTS assay to identify small molecule agonists of the estrogen receptor beta (ER-beta) signaling pathway (AID 1259377; active means well fitted activation curve with a large enough effect in the signal ratio in the repeat runs, not every such curve was filed as active; the % refers to the signal ratio; further: potency means the concentration at half of the fitted maximal effect). In short, it runs like this:
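HEK293T ER-beta-UAS-bla; 2% charcoal-stripped FBS; cells pre-incubated 6 hr, compound 16 hr, 37C/5% CO2; LiveBLAzer B/G FRET substrate 2 h RT; fluorescence intensity read.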

Experiment [10] concerns the target Androgen receptor (Homo sapiens) (UniProt P10275). Description: qHTS assay to identify small molecule agonists of the androgen receptor (AR) signaling pathway in the presence of an antagonist (AID 1259381). Further: nearly all actives have a fitted effect of over 15% in size. The method, boiled down: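 MDA-kb2 cells, 3,000/well, rested 5hr at 37C/0% CO2 → nilutamide 3.0uM final or buffer → compounds, 15 conc. → 16hr at 37C → ONE-Glo, 30min RT → luminescence.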

Estrogen receptor beta (Homo sapiens), sequence (Q92731 whole entry, looked up): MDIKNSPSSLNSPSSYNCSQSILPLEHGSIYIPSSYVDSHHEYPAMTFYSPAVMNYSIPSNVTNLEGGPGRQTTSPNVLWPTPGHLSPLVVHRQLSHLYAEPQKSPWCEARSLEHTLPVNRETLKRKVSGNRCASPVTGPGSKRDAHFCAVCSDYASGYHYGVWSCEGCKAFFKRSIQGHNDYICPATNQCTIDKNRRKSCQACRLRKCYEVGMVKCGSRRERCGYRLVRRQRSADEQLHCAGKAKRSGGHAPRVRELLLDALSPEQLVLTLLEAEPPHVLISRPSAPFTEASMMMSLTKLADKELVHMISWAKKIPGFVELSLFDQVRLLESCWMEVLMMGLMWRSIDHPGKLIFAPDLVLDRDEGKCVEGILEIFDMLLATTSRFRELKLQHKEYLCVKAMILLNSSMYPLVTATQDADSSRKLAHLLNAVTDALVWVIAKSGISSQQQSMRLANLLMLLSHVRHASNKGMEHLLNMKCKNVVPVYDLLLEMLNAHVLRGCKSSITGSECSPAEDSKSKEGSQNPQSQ
Androgen receptor (Homo sapiens), sequence (P10275 whole entry, looked up): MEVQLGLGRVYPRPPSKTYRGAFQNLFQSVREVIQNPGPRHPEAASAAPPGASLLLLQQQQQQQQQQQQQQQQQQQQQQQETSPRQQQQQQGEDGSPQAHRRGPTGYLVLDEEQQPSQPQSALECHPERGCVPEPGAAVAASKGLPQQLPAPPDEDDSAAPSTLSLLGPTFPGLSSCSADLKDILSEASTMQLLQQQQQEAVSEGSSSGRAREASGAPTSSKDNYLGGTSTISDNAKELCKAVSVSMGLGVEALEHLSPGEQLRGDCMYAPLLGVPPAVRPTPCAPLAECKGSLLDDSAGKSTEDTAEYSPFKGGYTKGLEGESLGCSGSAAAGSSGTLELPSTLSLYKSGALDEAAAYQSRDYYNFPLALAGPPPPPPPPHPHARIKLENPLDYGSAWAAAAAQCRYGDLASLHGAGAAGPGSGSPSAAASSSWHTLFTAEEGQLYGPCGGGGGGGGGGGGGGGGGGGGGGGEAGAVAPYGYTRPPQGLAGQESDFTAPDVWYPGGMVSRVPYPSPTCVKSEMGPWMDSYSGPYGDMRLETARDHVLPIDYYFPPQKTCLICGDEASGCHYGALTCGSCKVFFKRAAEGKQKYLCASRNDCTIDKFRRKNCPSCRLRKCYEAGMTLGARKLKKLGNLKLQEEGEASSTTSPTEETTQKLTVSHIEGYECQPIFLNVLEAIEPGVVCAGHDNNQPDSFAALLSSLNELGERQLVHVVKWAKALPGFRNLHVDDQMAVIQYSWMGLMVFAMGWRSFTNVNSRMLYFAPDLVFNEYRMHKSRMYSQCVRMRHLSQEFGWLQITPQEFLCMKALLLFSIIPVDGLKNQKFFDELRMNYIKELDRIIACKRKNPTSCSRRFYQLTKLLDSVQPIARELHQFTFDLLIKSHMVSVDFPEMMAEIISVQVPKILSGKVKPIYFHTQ

For the molecule `Cc1ccccc1CCO`, the Potency entry in experiment [1], in experiment [2], in [3], in experiment [4], in experiment [5] and in experiment [6] was “inactive” in each case. In addition, in experiment [7], the result was inactive.
On to `Clc1cc(Cl)c2c(c1)N=C1CCCCCN1C2`, for which the Potency entry in experiment [1], in experiment [8], in experiment [3], in [5] and in [6] was “inactive” in each case. Also, in experiment [7], the molecule was classed as inactive.
For the molecule `COc1ccc(/C=C/c2cc(OC)cc(=O)o2)cc1`, the Potency result in experiment [8], in experiment [2], in [3], in [4], in [5] and in experiment [6] was “inactive” each time.
As to `CC(C)Oc1ccccc1O`, the Potency entry in experiment [1], in [8], in experiment [3] and in experiment [6] was “inactive” throughout. In experiment [7], the call was inactive.
`Clc1ccccc1-c1nc(-c2ccncc2)no1`: the Potency entry in [8], in experiment [3], in [4] and in experiment [5] was “inactive” each time. The molecule was called inactive in [7].
Consider `CC(=O)S[C@H](C(=O)N[C@H]1Cc2ccccc2[C@H]2CCC[C@@H](C(=O)O)N2C1=O)C(C)C`, for which the Potency result in experiment [1], in [8], in experiment [3] and in experiment [5] was “inactive” each time. Also, the result in [7] was inactive.
With `Oc1ccc(Oc2ccccc2)cc1`, the Potency result in experiment [1], in experiment [3], in experiment [4] and in experiment [5] was “inactive” each time. Moreover, the Potency is 11.6 µM (active) in [9] and 41 µM (active) in experiment [6]. For the same molecule, the outcome in [7] was inactive.
On to `COc1ccc(C(=O)c2ccc(C)cc2)c(O)c1`, for which the Potency result in experiment [8], in experiment [3], in experiment [4], in experiment [5] and in experiment [6] was “inactive” throughout. Moreover, the molecule was called inactive in experiment [7].
`CCOc1cc(OCC)c(C(C)=O)cc1OCC`: the Potency entry in experiment [1], in experiment [2], in experiment [10], in experiment [5] and in experiment [6] was “inactive” each time.
As to `c1ccc(CCNc2nc(-c3ccccc3)cs2)cc1`, the Potency entry in experiment [8], in experiment [9], in experiment [2], in experiment [3] and in experiment [5] was “inactive” throughout. Also, the Potency in [6] was 0.944 µM (active). Moreover, the molecule was classed as inactive in experiment [7].
Turning to `O=C(Cl)c1cc(Cl)cc(Cl)c1`, the Potency result in [1], in experiment [9], in experiment [2], in [3], in experiment [4] and in experiment [6] was “inactive” each time. Moreover, in [7], the outcome was inactive.
For `NC(=O)c1cc[n+](CC2=C(C(=O)[O-])N3C(=O)[C@@H](NC(=O)Cc4cccs4)[C@H]3SC2)cc1`, the Potency result in [1], in experiment [9], in [2], in [3], in experiment [4] and in experiment [5] was “inactive” each time. Moreover, in experiment [6], the Potency result was “inactive”.
As for `O=C(O)c1ccncc1`, the Potency entry in [1], in [2], in experiment [3], in experiment [4], in experiment [10] and in [5] was “inactive” in each case. Besides, the call in experiment [7] was inactive.
For the molecule `O=c1[nH]nc(-c2ccc([N+](=O)[O-])o2)o1`, the Potency result in experiment [1], in [2], in experiment [4], in [5] and in [6] was “inactive” each time. Moreover, the Potency in experiment [3] is 54.5 µM (active). In addition, in experiment [7], the molecule was classed as inactive.
Take `C[C@H]1C[C@H]2[C@@H]3CCC4=CC(=O)C=C[C@]4(C)[C@@]3(F)[C@@H](O)C[C@]2(C)[C@@]1(O)C(=O)COP(=O)(O)O`: the Potency entry in [1], in experiment [9], in experiment [2], in [3], in [4] and in experiment [5] was “inactive” in each case. Besides, the Potency result in [6] was “inactive”. Also, the outcome in [7] was inactive.
In the case of `CCn1nc(Cc2ccccc2)cc1C1CCN(C[C@H]2C[C@H](N(C)[C@@H](C(=O)O)C(C)C)C[C@@H]2c2cccc(F)c2)CC1`, the Potency entry in experiment [1], in experiment [9], in experiment [3], in experiment [5] and in experiment [6] was “inactive” throughout. The molecule was called inactive in [7].
On to `CCCc1nc(C)c2c(=O)[nH]c(-c3cc(S(=O)(=O)N4CCN(CC)CC4)ccc3OCC)nn12`, for which the Potency result in [1], in experiment [2], in experiment [3], in experiment [4], in [10] and in experiment [5] was “inactive” in each case.
Take `C(/C=C/C=C/Nc1ccccc1)=Nc1ccccc1`: the Potency entry in experiment [1], in experiment [9], in experiment [2], in [3], in [4] and in experiment [5] was “inactive” throughout. In addition, the Potency entry in experiment [6] is “inactive”.
